# Assay results from PubChem BioAssay AID624256 (NMMLSC, 2012).
# Hit rate of the full screen: of about 360,000 compounds, about 3,700 (1%) were called active. Not shown: some 2% with an inconclusive outcome.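 The calls were made as follows: active = normalized GFP-positive differentiation at or above the plate's own cutoff, the solvent-only control mean plus 3 SD; inconclusive = no clear call, values can overlap the other calls; inactive = the rest.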 The full list was thinned out, with actives kept by preference. Where a SMILES comes first, the peptide text is derived from it. The star is where a group is joined. OPac = O=C(CO*)c1ccccc1; Bz = O=C(c1ccccc1)*
# Test: HoxA9-arrested leukemia cell differentiation promoters – flow cytometry, MLPCN library, primary screen (AID 624256);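 as to GFP+ MAC1+ double positive: cells exposed to compound for four days before flow analysis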;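 as to normalized GFP-positive differentiation: cells exposed to compound for four days before flow analysis; 0% = DMSO wells and 100% = fulvestrant positive control at 5 µM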
# Settings: ER-HoxA9 myeloid progenitors, lysozyme-GFP differentiation, at 10 µM; GFP+ MAC1+ double positive: measured here: differentiation confirmed by MAC1 staining, stronger effect = higher value; normalized GFP-positive differentiation: stronger effect = higher value
Compound,GFP+ MAC1+ double positive [%],outcome,normalized GFP-positive differentiation
O=C(Cc1ccc(Cl)cc1)c1ccccc1,0.7,inactive,
Cc1ccc(NC(=O)c2ccc(S(=O)(=O)NCC3CCCO3)cc2)cc1C (stereo not given),0.8,inactive,
CN(Cc1cn(Cc2ccc(C(F)(F)F)cc2)nn1)C1CN(Cc2cn(Cc3ccc(C(F)(F)F)cc3)nn2)S(=O)(=O)C1 (stereo not given),1.6,inactive,
CSc1ncccc1C(=O)NCc1ccccc1Cl,0.9,inactive,
COc1ccc(N2CCN(c3ccc([N+](=O)[O-])nc3)CC2)cc1,0.9,inactive,
O=C(Cc1c(O)c2ccccc2[nH]c1=O)NCc1ccccc1,0.1,inactive,
c1ccc2c(CCN3CCNC[C@H]3Cc3cccc4ccccc34)cccc2c1,6,inactive,
CC(C)c1cc(Cn2c3ccccc3c(=O)n2C(C)Cn2cc(C3CC3)nn2)on1 (stereo not given),2.6,inactive,
COc1ccc(C(=O)C[n+]2ccc(N)c(C)c2C)cc1,10.1,,39.6% (active)
CC(CNC(=O)c1ccc(Br)o1)NC(=O)c1ccc(Br)o1 (stereo not given),4.1,inactive,
Cc1cc(=O)oc(C)c1C(=O)Nc1cnc2ccccc2c1,1,,6.77% (active)
COc1ccc(-c2ccc(C(=O)NCCN3CCOCC3)c3occc23)c(C)c1,1,inactive,
c1nc(COc2nsnc2N2CCOCC2)cs1,7.1,,13.2% (active)
COC(=O)[C@]12CCCCC=C1N(CCC1=CCCCC1)C(=O)[C@H](CC(=O)N1CCSCC1)C2,0.5,inactive,
O=C(Nc1cccc2cccnc12)c1ccc2sc([C@H]3C[C@H](O)[C@@H](CO)O3)nc2c1,0.8,inactive,
COC(=O)[C@]12CCCCC=C1N(Cc1ccco1)C(=O)[C@H](CC(=O)NCCCCc1ccccc1)C2,0.4,inactive,
CCOC(=O)c1ccn(S(=O)(=O)c2ccc(C)cc2)c1-c1ccccc1,1.4,inactive,
Clc1cccc(Cc2c(-c3cccc(Cl)c3)nc3ccc(Cl)cn23)c1,0.4,inactive,
CCN(CC)c1ccc2cc(C(=O)O)c(=O)oc2c1,2.8,,30.9% (active)
O=c1oc2ccccc2c(=O)c2ccccc12,1.6,inactive,
O=C(NNC(=S)NCc1ccco1)C(c1ccccc1)c1ccccc1,5.5,,175% (active)
CCc1nc2c(OCCOc3ccccc3)cccn2c1N(C)C(=O)c1ccc(OC)cc1,0.8,inactive,

Compound,GFP+ MAC1+ double positive [%],outcome,normalized GFP-positive differentiation
O=C(O)Cc1ccc(-c2ccccc2)cc1,2.6,,92.4% (active)
O=C1CCCCN1CCCC(=O)N1CCCC(Nc2ccc(F)cc2)C1 (stereo not given),45,,233% (active)
CN(Cc1ccccc1F)c1cc2c(c3c1ccn3C)C1CCC2O1 (stereo not given),2.1,inactive,
COc1ccccc1CNC(=O)c1cc(=O)c2ccccc2o1,1,inactive,
NC(Cc1ccc(F)cc1)c1csc(Nc2nncc3ccccc23)n1 (stereo not given),0.8,inactive,
CN=c1scc(-c2cc(OC)ccc2OC)n1/N=C/c1c(C)[nH]c2ccccc12,1.2,inactive,
COC(=O)C(C)NC(=O)COc1ccc2ccccc2c1 (stereo not given),1.3,inactive,
CCN1CC(CN(C)Cc2nc(-c3ccc(Cl)cc3)no2)CC1=O (stereo not given),0.3,inactive,
CSCCC(c1nnnn1Cc1ccccc1)N1CCN(C/C=C/c2ccccc2)CC1 (stereo not given),1.1,inactive,
COC(=O)[C@@]12C[C@@H](CC(=O)NCc3cccc(C(F)(F)F)c3)C(=O)N(Cc3ccco3)C1=CCC(C)(C)C2,3.5,inactive,
CN1/C(=c2/s/c(=C3/C(=O)N(c4ccccc4)NC3=Nc3ccccc3)n(C)c2=O)C(C)(C)c2ccccc21,13.2,,200% (active)
Cc1ccc(F)c(S(=O)(=O)NC(=O)C2(C)CCN2C(=O)c2ccco2)c1 (stereo not given),0.9,inactive,
CC1=C(C(=O)N(C(C)C)C(C)C)CC(CC(=O)NCC2CCCCC2)C(=O)N1Cc1ccccc1 (stereo not given),0.3,inactive,
Cn1c(Nc2ccc(F)cc2)nc2cc(-c3ccsc3)sc2c1=O,0.7,inactive,
CC(C)n1c(CN2CCN(Cc3ccccc3)CC2)nc2ccccc21,0.1,inactive,
c1ccc2cc3c(NCCN4CCOCC4)ccnc3cc2c1,8.7,,189% (active)
Cc1cc(=O)oc(C)c1C(=O)NCCN(C)Cc1ccccc1,0.6,inactive,
COc1ccc(S(=O)(=O)N[C@@H]2C=C[C@@H](CC(=O)N3CCc4ccccc4C3)O[C@@H]2CO)cc1,1.9,inactive,
COc1cccc(NC(=S)C(C#N)=C2N(C)c3ccccc3N2C)c1,0.3,inactive,
COc1ccc(S(=O)(=O)NCCCCOc2ccc(Cl)cc2)cc1,0.7,inactive,
CCOC(=O)c1c(-c2ccc(-c3ccccc3)cc2)csc1NC(=O)CCC(=O)O,0.3,inactive,
Cc1nn(-c2cc(Cl)ccc2N)c(=O)c2ccccc12,7.4,,51.3% (active)

Compound,GFP+ MAC1+ double positive [%],outcome,normalized GFP-positive differentiation
CCCCCNC(=O)C(c1ccc(OC)cc1)n1c(=O)c(-c2ccccc2)nc2ccccc21 (stereo not given),2.6,inactive,
O=C(CNC(=O)c1ccccc1)NCC(=O)OCC(=O)c1ccccc1 (Bz-Gly-Gly-OPac),0.2,inactive,
CC(C)OC(=O)c1ccc(NCc2cc(O)ccc2O)cc1Cl,7.3,,354% (active)
CS(=O)(=O)c1ccc2c(c1)SC1=NC(=O)/C(=C/c3ccco3)C(=N)N12,6.9,inactive,
Cc1ccc(COc2ccc(C(=O)NN)cc2)cc1,4.6,,335% (active)
CCCCN(CC)CCNC(=O)c1[nH]c(C)c(C(C)=O)c1C,2.2,,13.8% (active)
Cc1cc(NC(=O)CCN2CCN(Cc3ccccc3)CC2)ccc1Br,0.5,inactive,
COc1ccc(-c2nc3ccc(Br)cn3c2Cc2ccc(C)cc2)cc1OC,0.6,inactive,
CCCCCCCCN1C(=O)[C@H](CC(=O)NCC23CC4CC(CC(C4)C2)C3)C[C@@]2(C(=O)OC)CCCCC=C12,1,inactive,
CC(=O)c1c(C)[nH]c(C(=O)NCc2ccc(C)cc2)c1C,1.3,inactive,
CN1OC[C@@H]2CN(C(=O)c3cccnc3)[C@H](c3ccc(N4CCCCC4)cc3)C[C@@H]21,1.2,inactive,
CO/N=C/CC(=O)c1ccc(OC)cc1,0.8,inactive,
CCc1ccc(C(=O)OCC(=O)Nc2cccc(S(=O)(=O)NC3=NCCCCC3)c2)cc1,0.1,inactive,
Cc1cc2nc(-c3ccc(Cl)cc3)c(Cc3cccc(F)c3)n2c(C)c1Br,1.3,inactive,
CCCCn1c(N)c(N(CCOC)C(=O)c2cccc(S(=O)(=O)N(C)c3ccccc3)c2)c(=O)[nH]c1=O,1.3,,16.7% (active)
CCCCNC(=O)C[C@@H]1C[C@@]2(C(=O)OC)CC(C)(C)CC=C2N(Cc2ccco2)C1=O,2.1,inactive,
c1ccc(Cc2c(-c3ccco3)nc3c4ccccc4ccn23)cc1,1.5,inactive,
CCC(C)CN1C(=O)CSCC1(C)C(=O)NCc1ccccc1 (stereo not given),1.5,inactive,
CC1CCCC(NC(=O)c2cc(S(=O)(=O)N3CCCCC3)ccc2Cl)C1C (stereo not given),1.2,inactive,
O=C(O)c1ccc(N/N=C/c2cn(-c3ccccc3)nc2-c2cccs2)cc1,0.5,,10.8% (active)
COc1ccc(/C=C2\SC(=S)N(CCC(=O)N3CCOCC3)C2=O)cc1OC,0.9,inactive,
COc1cccc(-c2nn(-c3ccccc3)cc2/C=C(\C#N)C(=O)NCCCn2ccnc2)c1,0.5,,58.2% (active)

Compound,GFP+ MAC1+ double positive [%],outcome,normalized GFP-positive differentiation
CCOC(=O)C1=CC[C@@H](c2ccncc2)N(S(=O)(=O)c2ccc(C)cc2)C1,1.2,inactive,
CCCCNC(=O)OC1CC2CC1[C@H]1CCCCN1C2=O (stereo not given in full),0.8,inactive,
Cc1[nH]c2ccccc2c1C(=O)c1cc([C@H](NC(=O)OC(C)(C)C)C(C)C)sc1N,1,inactive,
Nc1nc(NCC2CCCO2)nc(Nc2ccccc2F)c1[N+](=O)[O-] (stereo not given),0.2,inactive,
CCOc1ccc(C(=O)Nc2cccc(-c3ccc4nncn4n3)c2)cc1,1.2,inactive,
CC1(C(=O)NS(=O)(=O)Cc2cccc(Cl)c2)CCN1C(=O)Cc1ccccc1 (stereo not given),1.3,inactive,
CCCOC(=O)Cc1c(O)c2ccccc2[nH]c1=O,0.6,inactive,
Cn1nc(C(F)(F)F)c2cc(C(=O)N3CCOCC3)sc21,0.1,inactive,
COc1ccc2c(c1)c1ncn(Cc3ccccn3)c(=O)c1n2C,0.7,inactive,
Cc1ccc2[nH]c(=O)c(-c3nc4c(C)cccn4c3NCc3ccco3)cc2c1,0.8,inactive,
CCOc1cc(-c2nc3cc(C)ccn3c2NCC2CCCO2)ccc1O (stereo not given),0.6,inactive,
O=C(NCc1ccc(F)cc1)c1cc(C2CCCCN2C(=O)c2ccccn2)on1 (stereo not given),2.6,inactive,
CCOC(=O)N1CCN(C(=O)C2CC(c3ccc(F)cc3)=NO2)CC1 (stereo not given),1.8,inactive,
CC(=O)N1Cc2cc(C(=O)NCc3cccc(F)c3)nc(-c3cccc(C4=CCCC4)c3)c2[C@H]1CCO,0.3,inactive,
CCCCc1c(-c2ccc(Cl)cc2)ncn1CCc1ccccc1OC,2.2,inactive,
Cc1ccc(Cn2cc(CN3CC(N4CCN(C)CC4)CS3(=O)=O)nn2)cc1 (stereo not given),1,inactive,
C=CCNc1nc(N)c([N+](=O)[O-])c(NC2CCCCC2)n1,1,inactive,
CN1CCN(CCC(=O)N/N=C/C=C2\N(C)c3ccccc3C2(C)C)CC1,2.2,,224% (active)
O[C@@H]1C[C@H](c2ccccc2)N(Cc2cccs2)C[C@H]1n1cc(C2CC2)nn1,0.6,inactive,
